Holding throughout (test): DAPPL (digital affinity profiling via proximity ligation, sequencing); 10 mM Tris-HCl pH 7.5, 50 mM NaCl, 1 mM DTT, 4% glycerol, room temperature, 30 min; GST-TFs on glutathione beads, 16-mer random dsDNA library, 0.1% formaldehyde crosslink after washing; high values mean tight binding
The target in assay [1] is HSF1 (Homo sapiens, UniProt Q00613 1-529). The note with it: protein: recombinant; tags: N-terminal GST; chain copies: 3; dsDNA, one strand shown. The procedure, abridged:
(§1)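 A tag-only sample was pooled with DNA-barcoded human transcription factors that had been expressed in yeast as GST fusions and captured on glutathione beads. The pools were incubated for 30 min at room temperature with 200 nmole of a random double-stranded 16-mer DNA library in Tris/NaCl/DTT/glycerol buffer, then washed, crosslinked with 0.1% formaldehyde, proximity-ligated (BsaI/T4 ligase, 1 h, 37 °C), PCR-amplified and sequenced on an Illumina NextSeq500. Binding signal is each hexamer's read frequency for a factor divided by its frequency for the tag-only sample.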

Assay [2] has as its target T1, ETV2 (Homo sapiens, UniProt O00321 1-342).
T1 sequence: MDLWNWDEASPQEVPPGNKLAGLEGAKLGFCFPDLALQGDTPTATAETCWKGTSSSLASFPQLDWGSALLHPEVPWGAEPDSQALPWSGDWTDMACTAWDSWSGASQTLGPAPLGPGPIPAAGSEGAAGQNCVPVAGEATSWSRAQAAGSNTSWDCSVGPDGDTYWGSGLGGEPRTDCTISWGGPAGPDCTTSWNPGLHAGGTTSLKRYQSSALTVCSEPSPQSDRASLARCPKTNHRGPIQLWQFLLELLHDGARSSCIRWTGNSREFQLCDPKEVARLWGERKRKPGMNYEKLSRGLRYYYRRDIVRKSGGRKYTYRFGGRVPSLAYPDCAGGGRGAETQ
The note with it: protein: recombinant; tags: N-terminal GST; dsDNA, one strand shown. The procedure, abridged:
as §1

Assay [3] deals with CRX (Homo sapiens, UniProt O43186 1-299). The note with it: protein: recombinant; tags: N-terminal GST; dsDNA, one strand shown. The procedure, abridged: as §1
For assay [4], the target named is T2, SPDEF (Homo sapiens, UniProt O95238 1-335).
T2 sequence: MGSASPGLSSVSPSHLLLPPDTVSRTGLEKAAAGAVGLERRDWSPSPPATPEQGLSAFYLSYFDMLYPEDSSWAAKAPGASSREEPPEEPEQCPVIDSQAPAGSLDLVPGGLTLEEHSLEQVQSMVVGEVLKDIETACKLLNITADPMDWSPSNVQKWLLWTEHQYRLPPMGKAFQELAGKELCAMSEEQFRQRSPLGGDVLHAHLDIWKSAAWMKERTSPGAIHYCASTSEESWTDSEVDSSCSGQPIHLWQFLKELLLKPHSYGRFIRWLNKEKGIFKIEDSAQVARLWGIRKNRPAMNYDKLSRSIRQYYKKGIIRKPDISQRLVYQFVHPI
The following applies: protein: recombinant; tags: N-terminal GST; dsDNA, one strand shown. The procedure, abridged:
as §1

For assay [5], the target named is T3, ELK1 (Homo sapiens, UniProt P19419 1-428).
T3 sequence: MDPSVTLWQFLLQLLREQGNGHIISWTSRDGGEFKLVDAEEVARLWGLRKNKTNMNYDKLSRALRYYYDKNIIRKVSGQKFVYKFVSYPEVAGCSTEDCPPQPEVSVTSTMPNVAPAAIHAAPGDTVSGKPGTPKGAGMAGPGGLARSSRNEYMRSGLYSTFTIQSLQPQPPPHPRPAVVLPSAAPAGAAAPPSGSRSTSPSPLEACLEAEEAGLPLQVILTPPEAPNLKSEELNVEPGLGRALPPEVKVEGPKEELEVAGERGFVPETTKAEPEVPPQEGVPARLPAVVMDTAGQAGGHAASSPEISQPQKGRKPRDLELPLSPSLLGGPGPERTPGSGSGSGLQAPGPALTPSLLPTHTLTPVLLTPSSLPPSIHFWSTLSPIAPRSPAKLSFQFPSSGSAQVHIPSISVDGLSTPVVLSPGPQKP
The following applies: protein: recombinant; tags: N-terminal GST; dsDNA, one strand shown. The procedure, abridged:
as §1

Assay [6] deals with T4, EHF (Homo sapiens, UniProt Q9NZC4 1-300).
T4 sequence: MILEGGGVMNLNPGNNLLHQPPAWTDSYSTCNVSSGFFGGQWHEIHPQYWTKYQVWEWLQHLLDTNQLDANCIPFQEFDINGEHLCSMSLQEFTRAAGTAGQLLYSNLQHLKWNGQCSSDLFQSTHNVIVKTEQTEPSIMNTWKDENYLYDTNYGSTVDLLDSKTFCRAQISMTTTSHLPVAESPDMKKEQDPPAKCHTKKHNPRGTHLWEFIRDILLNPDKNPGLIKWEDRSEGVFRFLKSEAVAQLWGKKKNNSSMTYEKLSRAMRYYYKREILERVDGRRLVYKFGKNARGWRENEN
The following applies: protein: recombinant; tags: N-terminal GST; dsDNA, one strand shown. The procedure, abridged:
as §1

In assay [7] the target is SPIB (Homo sapiens, UniProt Q01892 1-262). The following applies: protein: recombinant; tags: N-terminal GST; dsDNA, one strand shown. The procedure, abridged:
as §1

Assay [8] deals with T5, ETV3L (Homo sapiens, UniProt Q6ZN32 1-361).
T5 sequence: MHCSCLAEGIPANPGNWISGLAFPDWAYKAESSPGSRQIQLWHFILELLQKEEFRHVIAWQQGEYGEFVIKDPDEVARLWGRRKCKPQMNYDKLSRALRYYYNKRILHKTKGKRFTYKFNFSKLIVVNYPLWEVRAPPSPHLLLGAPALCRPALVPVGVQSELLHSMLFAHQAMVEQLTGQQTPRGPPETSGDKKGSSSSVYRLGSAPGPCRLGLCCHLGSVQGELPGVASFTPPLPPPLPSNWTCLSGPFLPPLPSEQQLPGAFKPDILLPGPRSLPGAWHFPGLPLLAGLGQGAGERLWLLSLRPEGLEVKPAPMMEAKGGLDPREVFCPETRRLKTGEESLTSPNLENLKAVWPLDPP
The note with it: protein: recombinant; tags: N-terminal GST; dsDNA, one strand shown. The procedure, abridged: as §1

In assay [9] the target is ETV6 (Homo sapiens, UniProt P41212 1-452). The note with it: protein: recombinant; tags: N-terminal GST; dsDNA, one strand shown. The procedure, abridged:
as §1

The target of assay [10] is ELF1 (Homo sapiens, UniProt P32519 1-619). The note with it: protein: recombinant; tags: N-terminal GST; dsDNA, one strand shown. The procedure, abridged:
as §1

In assay [11] the target is T6, ELK3 (Homo sapiens, UniProt P41970 1-407).
T6 sequence: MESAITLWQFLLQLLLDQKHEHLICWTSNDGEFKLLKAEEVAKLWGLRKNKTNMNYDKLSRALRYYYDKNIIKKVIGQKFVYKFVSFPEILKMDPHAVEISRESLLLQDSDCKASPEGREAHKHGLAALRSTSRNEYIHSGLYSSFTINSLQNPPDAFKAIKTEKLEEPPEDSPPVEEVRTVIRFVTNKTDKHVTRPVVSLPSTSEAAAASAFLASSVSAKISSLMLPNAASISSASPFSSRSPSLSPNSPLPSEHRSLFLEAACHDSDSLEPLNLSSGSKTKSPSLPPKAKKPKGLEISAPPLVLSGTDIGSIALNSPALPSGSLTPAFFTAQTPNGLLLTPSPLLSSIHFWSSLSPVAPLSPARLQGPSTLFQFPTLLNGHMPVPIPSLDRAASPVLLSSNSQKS
The following applies: protein: recombinant; tags: N-terminal GST; dsDNA, one strand shown. The procedure, abridged:
as §1

Assay [12] concerns the target T7, ETS2 (Homo sapiens, UniProt P15036 1-469).
T7 sequence: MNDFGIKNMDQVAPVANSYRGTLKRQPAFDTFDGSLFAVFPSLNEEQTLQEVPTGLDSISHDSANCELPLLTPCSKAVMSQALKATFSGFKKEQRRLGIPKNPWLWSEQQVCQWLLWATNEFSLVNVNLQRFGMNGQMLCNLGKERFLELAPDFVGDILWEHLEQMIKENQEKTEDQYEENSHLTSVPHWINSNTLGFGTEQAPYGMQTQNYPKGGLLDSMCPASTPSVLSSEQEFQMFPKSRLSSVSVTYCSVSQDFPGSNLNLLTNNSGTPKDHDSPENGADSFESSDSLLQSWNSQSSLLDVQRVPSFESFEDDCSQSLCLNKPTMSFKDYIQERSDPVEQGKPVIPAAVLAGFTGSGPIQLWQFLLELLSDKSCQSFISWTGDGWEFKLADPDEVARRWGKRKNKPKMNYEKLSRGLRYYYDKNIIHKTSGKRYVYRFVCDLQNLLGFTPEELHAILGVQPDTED
The following applies: protein: recombinant; tags: N-terminal GST; dsDNA, one strand shown. The procedure, abridged: as §1

Assay [13] addresses T8, ETV7 (Homo sapiens, UniProt Q9Y603 1-341).
T8 sequence: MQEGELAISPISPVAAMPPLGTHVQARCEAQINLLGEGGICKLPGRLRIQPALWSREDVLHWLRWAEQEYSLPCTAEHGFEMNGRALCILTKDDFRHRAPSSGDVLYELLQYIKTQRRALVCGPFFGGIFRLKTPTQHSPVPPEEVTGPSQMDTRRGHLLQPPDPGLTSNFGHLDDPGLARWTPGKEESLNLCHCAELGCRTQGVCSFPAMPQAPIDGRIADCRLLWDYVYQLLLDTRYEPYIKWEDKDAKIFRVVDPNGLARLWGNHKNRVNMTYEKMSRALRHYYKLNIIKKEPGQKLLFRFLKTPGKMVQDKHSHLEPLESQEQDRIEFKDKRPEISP
The following applies: protein: recombinant; tags: N-terminal GST; dsDNA, one strand shown. The procedure, abridged:
as §1

Assay [14] has as its target T9, ELF3 (Homo sapiens, UniProt P78545 1-371).
T9 sequence: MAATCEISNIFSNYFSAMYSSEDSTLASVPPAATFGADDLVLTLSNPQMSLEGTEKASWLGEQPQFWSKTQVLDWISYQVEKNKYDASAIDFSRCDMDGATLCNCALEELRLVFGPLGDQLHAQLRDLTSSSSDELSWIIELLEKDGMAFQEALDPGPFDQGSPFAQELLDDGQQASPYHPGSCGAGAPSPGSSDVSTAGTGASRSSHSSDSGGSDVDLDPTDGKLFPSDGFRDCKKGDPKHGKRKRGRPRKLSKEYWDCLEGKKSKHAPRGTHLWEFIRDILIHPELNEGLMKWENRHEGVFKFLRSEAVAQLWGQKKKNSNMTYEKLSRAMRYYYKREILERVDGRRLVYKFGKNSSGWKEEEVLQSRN
The following applies: protein: recombinant; tags: N-terminal GST; dsDNA, one strand shown. The procedure, abridged:
as §1

CRX, sequence (O43186 whole entry): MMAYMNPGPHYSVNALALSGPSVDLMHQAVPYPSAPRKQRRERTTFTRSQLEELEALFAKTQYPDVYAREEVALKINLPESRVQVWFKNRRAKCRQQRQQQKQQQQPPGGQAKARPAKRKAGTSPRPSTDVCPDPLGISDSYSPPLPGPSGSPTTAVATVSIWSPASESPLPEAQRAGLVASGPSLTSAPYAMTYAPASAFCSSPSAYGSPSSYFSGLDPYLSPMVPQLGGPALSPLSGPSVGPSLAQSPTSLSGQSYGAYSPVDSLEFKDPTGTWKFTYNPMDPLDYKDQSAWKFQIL
ETV6, sequence (P41212 whole entry): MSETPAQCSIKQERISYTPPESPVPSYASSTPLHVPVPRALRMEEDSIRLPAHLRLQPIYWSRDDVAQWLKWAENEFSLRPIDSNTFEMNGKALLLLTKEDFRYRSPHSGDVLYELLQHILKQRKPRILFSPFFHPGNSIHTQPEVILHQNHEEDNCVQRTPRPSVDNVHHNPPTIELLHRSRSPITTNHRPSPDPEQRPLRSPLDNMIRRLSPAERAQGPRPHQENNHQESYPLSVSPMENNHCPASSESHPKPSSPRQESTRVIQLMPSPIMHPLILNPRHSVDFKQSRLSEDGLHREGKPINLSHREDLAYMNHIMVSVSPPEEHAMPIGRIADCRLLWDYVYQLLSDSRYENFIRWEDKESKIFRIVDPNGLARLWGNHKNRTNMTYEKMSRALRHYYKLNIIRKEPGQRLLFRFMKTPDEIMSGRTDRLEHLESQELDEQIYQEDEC
HSF1, sequence (Q00613 whole entry, the tested form may be a part): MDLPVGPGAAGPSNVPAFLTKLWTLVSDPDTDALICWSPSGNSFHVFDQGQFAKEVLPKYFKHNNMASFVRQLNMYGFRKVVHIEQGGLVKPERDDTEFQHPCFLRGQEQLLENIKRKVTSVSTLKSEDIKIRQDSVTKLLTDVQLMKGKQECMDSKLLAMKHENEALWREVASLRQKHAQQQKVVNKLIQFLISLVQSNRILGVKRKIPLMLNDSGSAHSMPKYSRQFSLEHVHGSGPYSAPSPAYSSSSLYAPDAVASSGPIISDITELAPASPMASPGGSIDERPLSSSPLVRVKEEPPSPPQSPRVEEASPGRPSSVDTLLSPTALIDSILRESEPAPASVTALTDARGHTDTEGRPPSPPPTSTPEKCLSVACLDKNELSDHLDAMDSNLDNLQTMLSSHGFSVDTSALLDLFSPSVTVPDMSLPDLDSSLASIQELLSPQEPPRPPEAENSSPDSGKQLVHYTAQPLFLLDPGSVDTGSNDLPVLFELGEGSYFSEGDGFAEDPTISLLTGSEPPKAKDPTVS
ELF1, sequence (P32519 whole entry): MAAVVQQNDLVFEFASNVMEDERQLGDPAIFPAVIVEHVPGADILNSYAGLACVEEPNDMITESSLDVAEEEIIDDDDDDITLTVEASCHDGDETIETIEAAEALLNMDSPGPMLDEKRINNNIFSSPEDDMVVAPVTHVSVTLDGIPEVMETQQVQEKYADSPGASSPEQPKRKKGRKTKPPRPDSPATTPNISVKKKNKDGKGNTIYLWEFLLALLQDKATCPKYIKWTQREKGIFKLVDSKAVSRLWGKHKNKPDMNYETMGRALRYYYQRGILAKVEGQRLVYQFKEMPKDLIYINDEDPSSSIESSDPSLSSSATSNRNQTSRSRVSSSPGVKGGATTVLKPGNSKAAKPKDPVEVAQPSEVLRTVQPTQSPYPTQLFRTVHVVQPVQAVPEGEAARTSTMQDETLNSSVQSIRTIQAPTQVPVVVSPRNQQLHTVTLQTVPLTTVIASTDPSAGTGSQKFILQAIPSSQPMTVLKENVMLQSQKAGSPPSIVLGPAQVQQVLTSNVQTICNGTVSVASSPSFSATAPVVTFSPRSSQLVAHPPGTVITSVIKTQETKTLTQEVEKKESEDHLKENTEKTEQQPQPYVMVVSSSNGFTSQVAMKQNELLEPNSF
SPIB, sequence (Q01892 whole entry): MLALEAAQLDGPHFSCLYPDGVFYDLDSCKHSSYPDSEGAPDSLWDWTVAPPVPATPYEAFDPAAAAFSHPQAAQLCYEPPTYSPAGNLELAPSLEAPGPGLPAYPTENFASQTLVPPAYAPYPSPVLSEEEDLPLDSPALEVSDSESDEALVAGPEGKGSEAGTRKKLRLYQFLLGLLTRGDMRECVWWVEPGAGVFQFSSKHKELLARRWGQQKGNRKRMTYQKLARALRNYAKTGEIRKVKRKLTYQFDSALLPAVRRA

Consider CAGATC, for which the binding signal is 1.09 fold enrichment (6-mer frequency, TF over GST control) in assay [1]; 1.02 fold enrichment (6-mer frequency, TF over GST control) in assay [2]; 1.13 fold enrichment (6-mer frequency, TF over GST control) in assay [3]; 1.07 fold enrichment (6-mer frequency, TF over GST control) in [4].

As for ATTAGA, the binding signal is 1.45 fold enrichment (6-mer frequency, TF over GST control) in [1] and 1.95 fold enrichment (6-mer frequency, TF over GST control) in assay [3].

With CCAGAT, the binding signal in assay [1] is 1.61 fold enrichment (6-mer frequency, TF over GST control); in [3], 1.34 fold enrichment (6-mer frequency, TF over GST control).

Consider GAATGG, for which the binding signal in assay [5] is 1 fold enrichment (6-mer frequency, TF over GST control); in [6] it was 1.02 fold enrichment (6-mer frequency, TF over GST control); in [7] it was 1.06 fold enrichment (6-mer frequency, TF over GST control); in [1] it was 1.07 fold enrichment (6-mer frequency, TF over GST control); in [2], 1.1 fold enrichment (6-mer frequency, TF over GST control); in [8], 1.01 fold enrichment (6-mer frequency, TF over GST control). Moreover, the binding signal in assay [9] is 1.04 fold enrichment (6-mer frequency, TF over GST control).

As for GATTAG, the binding signal in assay [1] is 2.22 fold enrichment (6-mer frequency, TF over GST control); in assay [3], 3.62 fold enrichment (6-mer frequency, TF over GST control).

In the case of ACGCGA, the binding signal in assay [1] is 1.04 fold enrichment (6-mer frequency, TF over GST control); in [2] it was 1.02 fold enrichment (6-mer frequency, TF over GST control).

GGCTTT: the binding signal was 1.04 fold enrichment (6-mer frequency, TF over GST control) in assay [10]; 1.05 fold enrichment (6-mer frequency, TF over GST control) in assay [6]; 1.11 fold enrichment (6-mer frequency, TF over GST control) in assay [11]; 1.11 fold enrichment (6-mer frequency, TF over GST control) in assay [1]; 1.15 fold enrichment (6-mer frequency, TF over GST control) in [2]; 1.47 fold enrichment (6-mer frequency, TF over GST control) in assay [3]. In addition, the binding signal in assay [8] was 1.03 fold enrichment (6-mer frequency, TF over GST control); in assay [12], 1.03 fold enrichment (6-mer frequency, TF over GST control); in [4], 1 fold enrichment (6-mer frequency, TF over GST control); in assay [13] it was 1.16 fold enrichment (6-mer frequency, TF over GST control); in assay [9], 1.06 fold enrichment (6-mer frequency, TF over GST control).

As for GCATTA, the binding signal in assay [1] is 1.16 fold enrichment (6-mer frequency, TF over GST control); in assay [3] it was 1.64 fold enrichment (6-mer frequency, TF over GST control).

Take TTAGGA: the binding signal in assay [6] was 1 fold enrichment (6-mer frequency, TF over GST control); in assay [1], 1.28 fold enrichment (6-mer frequency, TF over GST control); in assay [14], 1.02 fold enrichment (6-mer frequency, TF over GST control); in [3], 1.77 fold enrichment (6-mer frequency, TF over GST control); in [9], 1 fold enrichment (6-mer frequency, TF over GST control).

For the sequence ATCCAG, the binding signal in assay [1] was 1.53 fold enrichment (6-mer frequency, TF over GST control); in assay [3] it was 1.29 fold enrichment (6-mer frequency, TF over GST control).

(Values after article PMC7862700, “An all-to-all approach to the identification of sequence-specific readers for epigenetic DNA modifications on cytosine”.)
